# Assay outcomes: PubChem, several laboratories
# FBA Mtb inh – inhibits M. tuberculosis FBA enzyme; 2.3% of 360,000 active; AID 588726; P9WQA3; inhibition, % at 1 µM; purified M. tuberculosis FBA, fluorescence read-out;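 further: 0% = vehicle and 100% = reference inhibitor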
# Target sequence (P9WQA3 whole entry, looked up): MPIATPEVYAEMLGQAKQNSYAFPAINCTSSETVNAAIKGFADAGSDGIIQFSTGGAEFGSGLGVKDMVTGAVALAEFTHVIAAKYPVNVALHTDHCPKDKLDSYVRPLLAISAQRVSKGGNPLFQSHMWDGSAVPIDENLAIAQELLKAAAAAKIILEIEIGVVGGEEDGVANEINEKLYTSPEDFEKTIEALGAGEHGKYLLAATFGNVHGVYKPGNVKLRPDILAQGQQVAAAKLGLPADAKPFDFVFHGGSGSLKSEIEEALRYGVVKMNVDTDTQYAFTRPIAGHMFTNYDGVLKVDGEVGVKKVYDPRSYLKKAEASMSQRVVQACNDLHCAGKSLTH
# RecA intein inh – inhibitors of M. tuberculosis RecA intein splicing; P9WHJ3; cell-free RecA intein splicing, fluorescence; inhibition, % (concentration not given with the values); 0.75% of 290,000 active; in the data active means inhibition above about 30%;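 further: 0% = vehicle wells and 100% = reference inhibitor control wells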
# GDH-TPI counter-1 – GDH-TPI coupled enzyme inhibition counter-screen; 1.2% of 360,000 active; inhibition, % at 4.8 µM; GDH-TPI coupled enzyme counterscreen, NADH absorbance; in the data active means inhibition above about 30%;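 further: 0% = DMSO wells and 100% = wells lacking the enzyme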
# BJeLR lethal – BJeLR cell viability loss; BJeLR (HRASV12) viability, CellTiter-Glo ATP luminescence, 48 h; inhibition, % (concentration not given with the values); 0.17% of 300,000 active; AID 1554; in the data active means inhibition above about 50%
# PrPC surface inh – reduces human prion protein on the cell surface | P04156 | cell surface PrPC, TR-FRET read-out | inhibition, % at 13.8 µM | 0.43% of 370,000 active; in the data active means inhibition above about 24%; further: 0% = median of the test wells and 100% = reference compound wells
# Mtb FBA confirm – confirmation of M. tuberculosis fructose-bisphosphate aldolase inhibitors; shares compounds with FBA Mtb inh; purified M. tuberculosis FBA, fluorescence read-out; inhibition, % at 1 µM; 78% of 5,600 active; AID 651616;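 further: 0% = vehicle wells and 100% = reference inhibitor wells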
# GDH-TPI counter-2 – counter-screen for M. tuberculosis FBA inhibitors: GDH-TPI coupled enzyme inhibition; AID 652141; shares compounds with FBA Mtb inh; GDH-TPI coupled enzyme counterscreen, fluorescence; inhibition, % at 1 µM; 81% of 5,600 active; in the data active means inhibition above about 10%
# The depositor's hits bear a star; . = not tested or not shown; + = active, no number. The list is not random: actives were taken first. Their share in the collection is about 4.2%. Unless noted, no stated cut-off is given here; in the data, active means inhibition above about 27%; inactive means the rest.
SMILES,FBA Mtb inh,RecA intein inh,GDH-TPI counter-1,BJeLR lethal,PrPC surface inh,Mtb FBA confirm,GDH-TPI counter-2
CC1=CC(c2ccc(Cl)cc2)n2nc(NC(=O)CCCC(=O)O)nc2N1 (stereo unspecified),75.0*,-16.2,1.8,-10.6,-1.0,58.9*,45.1*
Cn1c2ccccc2c(=O)c2ccc(Cl)cc21,105.5*,.,6.5,.,-4.0,64.1*,43.9*
CC(OC(=O)c1cc(S(=O)(=O)N2CCOCC2)ccc1F)C(=O)NC1CCCCC1C (stereo unspecified),30.1*,1.9,5.8,7.2,1.6,35.1*,26.8*
CC(C)C[C@H]1COc2cc(N3CCCC3)ccc2S(=O)(=O)N1,.,.,.,.,2.0,.,.
CCC(C)Sc1ccc(-c2nc3cnccn3c2NC2CCCCC2)cc1 (stereo unspecified),29.1*,-79.8,12.1,-0.3,2.5,67.2*,57.4*
Cc1ccccc1CN1CCCCC(NC(=O)C2CCC2)C1=O (stereo unspecified),.,.,.,.,8.8,.,.
Cc1cc(NCc2ccccc2)n2ncc(-c3ccccc3)c2n1,28.1*,6.2,13.3,-8.4,7.1,123.3*,123.3*
CCCc1cc(=O)oc2c(C)c(OCC(=O)NCCCn3ccnc3)ccc12,10.9,-3.0,6.6,7.0,-9.3,.,.
COc1cc2ccnc(C=NO)c2cc1OC,42.2*,.,12.9,.,-19.9,121.7*,94.9*
CCCN1C(=O)c2ccccc2NC1c1ccc(Cl)cc1 (stereo unspecified),60.3*,2.1,11.3,-0.3,-1.4,131.6*,106.8*
COC(=O)[C@]12C[C@H](CC(=O)NCc3cccc4ccccc34)C(=O)N(CCC3=CCCCC3)C1=C[C@H](C(C)(C)C)O[C@@H]2C,.,.,.,.,-4.6,.,.
CCCCC(=O)Nc1cc(N(C)C)nc2ccccc12,34.6*,0.4,13.8,-1.7,-1.2,+,+
Cn1c(CN2CCOCC2)nnc1SCC(=O)Nc1cc(Cl)ccc1Cl,27.0*,.,-5.7,-3.6,-3.6,1.4,-9.2
CCCc1cc(=O)oc2cc(C)cc(OCC(=O)N3C[C@H]4C[C@@H](C3)c3cccc(=O)n3C4)c12,41.6*,.,9.7,.,-3.3,167.2*,127.0*
O=C(N/N=C/c1ccc2c(c1)OCCO2)c1ccncc1,-1.1,-1.6,3.1,-3.8,-7.4,.,.
CC(=O)N(C(C)=O)c1ncc2c([nH]c3ccccc32)c1C#N,38.5*,.,10.8,2.1,-5.8,+,189.3*
O=c1[nH]ccc2c([N+](=O)[O-])cccc12,-0.3,-3.6,5.4,-2.7,-17.5,.,.
CC(C)CN1CN2CCc3ccccc3C2CS1(=O)=O (stereo unspecified),.,.,.,.,5.7,.,.
CN(C)S(=O)(=O)c1cccc(C(=O)Nc2ccc(N3CCOCC3)cc2)c1,2.0,14.6,0.0,-2.6,7.9,.,.
Cc1ccc(NC(=O)CN2C(=O)S/C(=C/c3ccncc3)C2=O)cc1,3.6,.,7.9,-1.0,2.1,.,.
O=C(COc1ccc2c3c(c(=O)oc2c1)CCC3)Nc1ccc(CCO)cc1,8.9,-4.9,9.6,1.5,-0.3,.,.
CCOc1c2ccc(C(=O)NCCc3cccs3)cc2nn1CC,57.9*,-0.7,11.2,-2.6,-3.7,27.8*,17.7*
CCCCCCCCN1C(=O)[C@@H](CC(=O)N2CCSCC2)C[C@@]2(C(=O)OC)C1=C[C@H](C(C)(C)C)O[C@@H]2C,.,.,.,.,-0.5,.,.
CCOC(=O)CCCNC(=O)O[C@@H]1CC[C@@]23CCCN2C(=O)CCC[C@H]3C1,.,.,.,.,5.0,.,.
CC(C)[C@H](N)C(=O)N[C@@H](Cc1ccccc1)C(=O)N1CCC2CCN(S(=O)(=O)c3ccccc3)CC21 (stereo partly specified),.,.,.,.,-6.5,.,.
SMILES,FBA Mtb inh,RecA intein inh,GDH-TPI counter-1,BJeLR lethal,PrPC surface inh,Mtb FBA confirm,GDH-TPI counter-2
COc1ccc(C[C@@H]2OC3(C=CC(=O)C=C3)O[C@H]2Cc2ccc(OC)cc2)cc1,-1.1,.,-8.7,.,.,.,.
O=C(O)[C@@H]1CCCN1C(=O)COc1ccc2c3c(c(=O)oc2c1)CCC3,41.8*,.,14.7,-4.8,-8.3,91.8*,68.0*
O=C(N[C@H](C(=O)N1CCC[C@H]1C(=O)NC1CCCC1)C1CCCCC1)c1cccs1,.,.,.,.,8.5,.,.
O=C(C1CCC1)N1CCc2cc(S(=O)(=O)N3CCCC3)ccc21,.,.,.,.,6.4,.,.
Cc1[nH]nc2c1C(c1ccc(O)cc1)C1=C(CC(C)(C)CC1=O)N2 (stereo unspecified),6.8,2.0,24.4,-7.2,0.0,.,.
CCOc1c2ccc(C(=O)N[C@H](C)C3CCCCC3)cc2nn1CC,64.2*,-0.1,14.7,-2.2,-2.8,53.1*,44.6*
